# Measurements from PubChem BioAssay AID493169 (National Center for Advancing Translational Sciences (NCATS), 2011).
# Results filed as inconclusive are left out. Calls of active or inactive are those of the source. Calls come from the whole dose curve; as a rule, active = well fitted inhibition curve with a large enough effect; inconclusive = small, poorly fitted or top-dose-only effect; inactive = flat fitted curve, though single readings scatter.
# Assay: CHOP2 Reporter Counterscreen Assay for Inhibitors of Ubiquitin-specific Protease USP2a;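 note: activated enterokinase alone at 50 pM in a cell-free format rather than USP2a or CHOP2; nearly all actives have a fitted effect of over 55% in size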
# Details: purified enterokinase, fluorogenic substrate, 485/531 nm; series mostly up to 38.3 µM; activity change, negative = inhibition: at the top concentration
# Procedure, shortened: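 Fluorescence (485/531 nm) read 10 min after adding 25nM reporter substrate to 50 pM activated EK preincubated 30 min RT with compound; Tris pH 8.0/CaCl2/CHAPS buffer. Data normalized to buffer-alone inhibition; concentration-response curves fitted.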
# % is set by controls: 0 for no effect and ±100 for the full control effect; potency is the fitted concentration of half-maximal effect.
Structure (SMILES),"activity change, negative = inhibition",Potency
NC(=O)CC(NC(=O)Cc1ccc(Br)cc1)c1ccc(N2CCC(Cc3ccccc3)CC2)c([N+](=O)[O-])c1 (stereo not given),2.37% (inactive),–
C=CC#CC[N+]1(CC#Cc2ccccc2)CCOCC1,–,2.24 µM (active)
COc1ccc(OCC(=O)Nc2ccccc2OC)cc1,9.5% (inactive),–
CNC(=O)NC(=O)CSc1ccc(NC(C)=O)cc1,-0.346% (inactive),–
Cc1ccc(NC(=O)CCC(=O)OC(C)C(=O)c2ccccc2)cc1 (stereo not given),-2.47% (inactive),–
CC(=O)N1CCCc2cc(S(=O)(=O)CCC(=O)N3CCN(c4cccc(C)c4)C(C)C3)ccc21 (stereo not given),-0.373% (inactive),–
O=C(Cn1cnc2sc(-c3ccccc3)cc2c1=O)NCc1ccco1,–,10 µM (active)
O=[N+]([O-])/C(C(Cl)=C(Cl)Cl)=C(\Sc1ccccc1)N1CCCCC1,-0.355% (inactive),–
CC1CCN(c2ccc3c(c2)S(=O)(=O)c2cccc(C(=O)NC4CC4)c2C3=O)CC1,8.41% (inactive),–
Cc1nc2n(n1)CC(O)CS2 (stereo not given),1.03% (inactive),–
O=[N+]([O-])c1c(NCCO)cc(N2CCN(Cc3ccc4c(c3)OCO4)CC2)c2nonc12,-0.847% (inactive),–
CCSc1nc(N2CCCCC2)c2c(c1C#N)CCCC2,0.66% (inactive),–
COc1ccccc1NC(=O)N1CCN(c2ccccn2)CC1,0.312% (inactive),–
CNS(=O)(=O)c1cccc(C(=O)OCC(=O)c2cc(C)n(-c3ccc4c(c3)OCO4)c2C)c1,8.11% (inactive),–
Cc1cc(C)c2c(N=CN(C)C)c(C(=O)N3CCN(c4ncccn4)CC3)sc2n1,3.03% (inactive),–
O=C(CNC(=O)c1ccco1)Nc1ccc(S(=O)(=O)N2CCCC2)cc1,3.16% (inactive),–
CCC(=O)Nc1c2c(nn1-c1ccc(F)cc1)CS(=O)C2 (stereo not given),3.27% (inactive),–
c1coc(CNc2nc(-c3cccs3)cs2)c1,-0.623% (inactive),–
COc1ccc(-c2nnn(CC(=O)N3CCOCC3)n2)cc1,2.46% (inactive),–
O=C1S/C(=C\C=C\c2ccco2)C(=O)N1c1ccc(O)cc1,–,10 µM (active)

Structure (SMILES),"activity change, negative = inhibition",Potency
CCC(C(=O)Nc1nnc(-c2ccco2)s1)c1ccccc1 (stereo not given),4.66% (inactive),–
CCNC(=S)N/N=C/c1cn(Cc2ccc(F)cc2)c2ccccc12,-1.81% (inactive),–
C#CCOCCOCCOCCNc1nc(N2CCN(C(=O)CCCCCCCCCCNC(=O)[C@H](CO)n3cc(CCCSC)nn3)CC2)nc(N2CCN(C(=O)CCCCCCCCCCNC(=O)[C@H](CCCN=C(N)N)n3cc(C[C@@H](C)CC)nn3)CC2)n1,–,3.98 µM (active)
Cc1ccc(C(=O)C(=S)N2CCOCC2)cc1,2.32% (inactive),–
N#Cc1c(Nc2ccc(Cl)cc2)s[nH]c1=O,-3.6% (inactive),–
N#CNC(=Nc1cccc(F)c1)SCc1cccc(F)c1,4.07% (inactive),–
Nc1c(C(=O)NCC2CCCO2)sc2nc3c(c(-c4ccco4)c12)CC/C3=C\c1ccco1 (stereo not given),–,3.16 µM (active)
CCCc1cc(=O)oc2cc(C)c(CN3CCCC3)c(O)c12,8.44% (inactive),–
COC(=O)CSc1nnc(NC(=O)C2CC(=O)N(c3ccc(F)cc3)C2)s1 (stereo not given),–,10 µM (active)
COc1ccc(NC(=O)CSc2nnc(-c3ccccc3Cl)n2Cc2ccco2)c(OC)c1,-1.38% (inactive),–
CCCCCCCCCCOC(=O)Cn1c(COc2cccc(C)c2)[n+](C)c2ccccc21,–,10 µM (active)
O=C(Nc1cccc(S(=O)(=O)NC2=NCCC2)c1)c1cc(-c2ccco2)nc2ccccc12,–,1.78 µM (active)
O=C(CCNc1cccc(Cl)c1)c1ccco1,-1.57% (inactive),–
COc1ccc(S(=O)(=O)N(C)CC(=O)Nc2cccc(C(C)=O)c2)cc1Cl,-1.62% (inactive),–
C[C@@H]1CC[C@]2(C(=O)O)CC[C@]3(C)C(=CCC4[C@]56CC[C@@](O)(OC5)C(C)(C)C6CC[C@]43C)C2[C@H]1C (stereo not given in full),-24.5% (inactive),–
CCCCOC1(c2ccccc2)NC(=S)NN=C1c1ccccc1 (stereo not given),-0.372% (inactive),–
CCOC(=O)COc1ccccc1/C=N/O,0.129% (inactive),–
CCOC(=O)N1CCN(S(=O)(=O)c2ccc(C)cc2)C1c1ccc(OC)cc1 (stereo not given),1.57% (inactive),–
Cn1nnnc1Sc1ncnc2scc(-c3ccc4c(c3)OCO4)c12,-2.6% (inactive),–
CSCC[C@H](NC(=O)C1CCN(S(=O)(=O)c2ccc(C)cc2)CC1)C(=O)NCc1ccco1,-11.1% (inactive),–
